Experimental findings from PubChem BioAssay (NCATS) are described below.

The target of assay [1] is Cytochrome P450 1A2 (Homo sapiens) (UniProt P05177). Briefly: p450-cyp1a2 (AID 410; calls by dose curve; note: potency is the fitted concentration of half-maximal effect;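 for activity change, negative = inhibition: -100% = full effect of reference inhibitor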). In outline: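 20nM CYP1A2, 100uM Luciferin-ME (=Km), 100mM KPO4; cpd 10 min RT; +NADPH regen, 60 min RT; stop/detect 20 min; luminescence. Normalized to furafylline 57 uM = full inhibition.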
Sequence of Cytochrome P450 1A2 (Homo sapiens) (P05177 whole entry, looked up): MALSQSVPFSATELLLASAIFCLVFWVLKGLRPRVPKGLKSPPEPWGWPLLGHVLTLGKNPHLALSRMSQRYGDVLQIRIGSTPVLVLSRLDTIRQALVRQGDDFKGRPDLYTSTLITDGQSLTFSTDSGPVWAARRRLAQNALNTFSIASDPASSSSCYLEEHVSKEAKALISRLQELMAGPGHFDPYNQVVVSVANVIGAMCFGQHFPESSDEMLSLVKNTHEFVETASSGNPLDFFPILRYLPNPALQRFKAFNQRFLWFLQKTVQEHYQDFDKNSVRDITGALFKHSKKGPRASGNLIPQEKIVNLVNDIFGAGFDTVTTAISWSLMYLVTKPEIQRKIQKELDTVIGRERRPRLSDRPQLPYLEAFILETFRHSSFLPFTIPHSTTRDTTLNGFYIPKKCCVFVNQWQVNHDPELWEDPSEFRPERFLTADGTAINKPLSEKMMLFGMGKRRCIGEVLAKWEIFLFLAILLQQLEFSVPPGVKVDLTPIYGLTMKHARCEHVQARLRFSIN
Assay [2] concerns the target Glucocorticoid receptor (Homo sapiens) (UniProt P04150). The experiment in a line: GR-GFP Redistribution (AID 450;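 active = compounds whose dose series gives a full or clear partial fitted curve of increased nuclear translocation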; note: potency is the fitted concentration of half-maximal effect). Particulars: U2OS GR-GFP nuclear translocation, laser cytometry, 2 h.
Assay [3] has the same target. Briefly: GR-EFC Redistribution (AID 451; calls by dose curve; note: potency is the fitted concentration of half-maximal effect). The following applies: CHO-K1 GR-EFC translocation, beta-gal luminescence, 2 h. The gist of the method:
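Translocation of GR-ED fusion to nuclear EA restores b-gal, read by luminescence after 1 h room-temperature detection. Engineered CHO-K1 biosensor cells, 1,000/well, exposed 2 h at 37 C to titrations up to 46 uM final.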

Assay [4] concerns the target Mitogen-activated protein kinase 10 (Mus musculus) (UniProt Q61831). The experiment in a line: JNK3 AlphaScreen Assay (AID 530; active = well fitted curve in either direction with a large enough effect, not every such curve was filed as active;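 note: kinase came from lysate of stimulated human HepG2 cells; signal reports phosphorylation of biotinylated GST-cJun 1-79 at Ser73 with 10 µM ATP; % is set by controls: 0 for no effect and ±100 for the full control effect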). In outline: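 Kinase buffer: 20 mM Tris-HCl pH 7.6, 10 mM MgCl2, 1 mM DTT, 0.1 mM Na3VO4, 0.01% Tween-20; ATP 10 uM. Substrate biotin-GST-cJun(1-79), enzyme from activated HepG2 lysates. Detection by Ser73 phospho-antibody AlphaScreen.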
(In general: In Alpha technology, singlet oxygen from a donor bead excites a nearby acceptor bead.)

Assay [5] has as its target 3',5'-cyclic-AMP phosphodiesterase 4B (Homo sapiens) (UniProt Q07343). Briefly: qHTS Assay for Inhibitors of PDE-IV (AID 607; active = well fitted activation curve with a large enough effect in the main read-out, with a control signal flat, not every such curve was filed as active; note: potency is the fitted concentration of half-maximal effect). In outline:
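HEK293 ACTOne cells with CNG channel (1000/well), endogenous PDE4; membrane potential dye, compounds up to 22.9 uM final. Fluorescence Ex 535/Em 590; RO 20-1724 (100 uM final) as reference.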
Background: Quantitative high-throughput screening tests each substance at several concentrations.

For assay [6], the target named is Cytochrome P450 3A4 (Homo sapiens) (UniProt P08684). The experiment in a line: qHTS Assay for Activators of Cytochrome P450 3A4 (AID 885). Note: nearly all actives have a fitted effect of over 65% in size. In outline:
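Human CYP3A4 dealkylates Luciferin-PPXE to luciferin, which luciferase detection converts to light. Substrate was at its KM (25uM), buffer 200mM KPO4, reaction 60 min at RT.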

Assay [7] deals with Cytochrome P450 2D6 (Homo sapiens) (UniProt P10635). The experiment in a line: qHTS Assay for Inhibitors and Substrates of Cytochrome P450 2D6 (AID 891). Note: nearly all actives have a fitted effect of over 60% in size. Note: potency is the fitted concentration of half-maximal effect. The gist of the method: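 Luminescent read-out of luciferin formed by 5 nM human CYP2D6 demethylating 30 uM Luciferin-ME EGE (Km level) over 60 min at room temperature after NADPH regeneration addition. Data normalized to full inhibition by 1.43 uM quinidine.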

Assay [8] can be described thus: qHTS Assay for Lipid Storage Modulators (AID 1519; calls by dose curve). The following applies: Drosophila S3 cells, BODIPY lipid droplet/cell ratio, laser cytometry, cells loaded with oleic acid. The gist of the method:
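Cells seeded at 5,000 per well were treated with compounds over a concentration series and loaded with oleic acid (400 uM, as added). Lipid droplet fluorescence (488 nm excitation, 500-530 nm channel) was read by laser-scanning cytometry and normalized to 20 uM Triacsin C.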

The target of assay [9] is Ubiquitin carboxyl-terminal hydrolase 1 (Homo sapiens) (UniProt O94782). The experiment in a line: Inhibitors of USP1/UAF1: Pilot qHTS (AID 504865).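 Note: rhodamine fluorescence freed from ubiquitin-rhodamine substrate followed over time; top concentration of the series differs between compounds; % is set by controls: 0 for no effect and ±100 for the full control effect; nearly all actives have a fitted effect of over 35% in size.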 The gist of the method:
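USP1/UAF1 complex at 1 nM preincubated 15 min at room temperature with compound, then Ub-Rho substrate added at 150 nM final. Fluorescence (480/540 nm) read kinetically in 50 mM HEPES pH 7.8, 0.5 mM EDTA, 1 mM TCEP, 0.1 mg/ml BSA, 0.01% Tween-20.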

For assay [10], the target named is DNA dC->dU-editing enzyme APOBEC-3G (Homo sapiens) (UniProt Q9HC16). Briefly: qHTS for inhibitors of Vif-A3G interactions: Validation (AID 588379). Note: 0% is about no effect. The gist of the method:
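Yellow fluorescence (Ex 488, Em 500-530) of Vif-coexpressing HeLa A3G-eYFP cells, scanned by Acumen cytometer, reports blocked A3G degradation. Cells plated at 700/well overnight at 37 deg C before compound addition, then a further overnight compound incubation at 37 deg C.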

In assay [11] the test system is Zika virus NS2B-NS3 protease. The experiment in a line: Primary screen GU AMC qHTS for Zika virus inhibitors (AID 1347154).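 For activity change, negative = inhibition: 0% = no-inhibitor control and -100% = no-enzyme control.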 Note: nearly all actives have a fitted effect of over 70% in size. Note: potency is the fitted concentration of half-maximal effect. In outline:
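Fluorogenic AMC-substrate cleavage by noncovalent NS2B-NS3 protease complex (25 nM, pH 8.0 Tris buffer with Tween 20) followed for 15 minutes at room temperature (~20% conversion). Percent inhibition from ex340/em450 signal change, fitted by 4-parameter Hill equation.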

Assay [12] is described as follows: Primary qHTS for small molecule stabilizers of the endoplasmic reticulum resident proteome: Secreted ER Calcium Modulated Protein (SERCaMP) assay (AID 1508630). Note: % is set by controls: 0 for no effect and ±100 for the full control effect. The gist of the method: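 The SH-SY5Y reporter protocol was run at 3 concentrations up to 38.3 uM (primary) or 11 concentrations (follow-up): 16 h compound, 100 nM thapsigargin for 4 h, then extracellular luciferase luminescence.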

Assay [13] can be described thus: AP1 Signaling Pathway (AID 357; active = well fitted curve in either direction with a large enough effect, not every such curve was filed as active;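 note: ME-180 reporter cells stimulated with EGF at its EC50 level; % is set by controls: 0 for no effect and ±100 for the full control effect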). In outline:
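AP-1-bla ME-180 cells, Opti-MEM + 0.5% dialyzed FBS, plated overnight 37 °C. Cpd titration + EC50 EGF, 5 h 37 °C. CCF4 2.5 h RT; ex 405, em 460/530 ratio → %activity, AC50.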

A short description of assay [14]: Stat Signaling Pathway (AID 446; active = well fitted curve in either direction with a large enough effect, not every such curve was filed as active;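 note: ME-180 cervical cancer cells given 40 pM IL-6 alongside compound; SIE-controlled beta-lactamase reporter measured as 460/530 nm FRET emission ratio; % is set by controls: 0 for no effect and ±100 for the full control effect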). In outline:
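Normalization used AC90 stimulation (300 pM IL-6) and AC90 inhibition (125 nM pan-JAK inhibitor at 40 pM IL-6). The underlying signal is SIE-driven beta-lactamase in ME-180 cells after 5 h IL-6 exposure with compound.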

For assay [15], the target named is Guanine nucleotide-binding protein G(i) subunit alpha-1 (Homo sapiens) (UniProt P63096). Briefly: qHTS Assay for Inhibitors of RGS12 GoLoco Motif Activity (Green Fluorophore) (AID 879).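 Note: 0% = labeled peptide with Gαi1 and full inhibition = labeled peptide alone without protein; negative values mean loss of peptide binding seen as reduced polarization.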 The gist of the method:
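A drop in FITC polarization marked displacement of the FITC-tagged RGS12 GoLoco peptide (10 nM) from Gαi1 (50 nM). Compounds were incubated 10 min at room temperature in Tris pH 7.5 buffer containing 150 mM NaCl, 0.1 mM GDP and 0.05% NP40; unlabeled peptide titration served as control.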

In assay [16] the target is Pyruvate kinase (Leishmania mexicana) (UniProt Q27686). Briefly: qHTS Validation Assay for Inhibitors of Leishmania Mexicana Pyruvate Kinase (AID 945).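 Note: 0% = DMSO only neutral control wells.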 In outline: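 An endpoint luciferase assay: 0.2 nM LmPYK E451W turns over 0.5 mM PEP with 0.1 mM ADP for 1 h at room temperature, pH 7.2, before PKLight addition. Values are normalized to DMSO-only wells.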
The target of assay [17] is Pyruvate kinase PKM (Homo sapiens) (UniProt P14618). Briefly: qHTS Assay for Activators of Human Muscle Pyruvate Kinase (AID 954; active = well fitted curve in the direction sought with a large enough effect, not every such curve was filed as active;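 note: 0% = uninhibited enzyme and -100% = no enzyme or full thiadiazolimine inhibition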). The gist of the method: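 Compound pinned into substrate mix (0.5 mM PEP, 0.1 mM ADP), then 0.1 nM PKM2 added; 1 h, RT. Stop/detection luciferase reagent added, luminescence read. Normalized to no-inhibition and no-enzyme or reference-inhibitor controls.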
Sequence of Pyruvate kinase PKM (Homo sapiens) (P14618 whole entry, looked up): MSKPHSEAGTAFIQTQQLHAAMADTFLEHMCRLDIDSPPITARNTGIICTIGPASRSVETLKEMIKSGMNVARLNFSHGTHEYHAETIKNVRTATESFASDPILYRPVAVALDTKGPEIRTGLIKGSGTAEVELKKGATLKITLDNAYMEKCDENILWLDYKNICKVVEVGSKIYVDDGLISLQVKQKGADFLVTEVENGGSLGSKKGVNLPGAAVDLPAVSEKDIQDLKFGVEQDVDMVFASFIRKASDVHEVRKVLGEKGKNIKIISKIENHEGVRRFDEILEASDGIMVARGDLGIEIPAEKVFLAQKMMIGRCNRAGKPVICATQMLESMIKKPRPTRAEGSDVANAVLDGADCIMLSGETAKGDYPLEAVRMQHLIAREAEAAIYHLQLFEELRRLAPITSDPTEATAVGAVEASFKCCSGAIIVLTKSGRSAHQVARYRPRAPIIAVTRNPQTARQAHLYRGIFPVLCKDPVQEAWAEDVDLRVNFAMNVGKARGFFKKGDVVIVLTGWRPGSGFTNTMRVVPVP

The target of assay [18] is Alpha-galactosidase A (Homo sapiens) (UniProt P06280). Briefly: Counterscreen for Glucocerebrosidase Inhibitors: qHTS Assay for Human alpha-Galactosidase at pH 4.5 (AID 992). Note: 0% is about no effect. In outline: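 Steps: enzyme (2 nM final), then compound across 0.7 nM to 77 uM, then 80 uM fluorogenic galactopyranoside substrate; incubate 20 min at room temperature; quench at pH 10; measure fluorescence at 365/440 nm.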
Sequence of Alpha-galactosidase A (Homo sapiens) (P06280 whole entry, looked up): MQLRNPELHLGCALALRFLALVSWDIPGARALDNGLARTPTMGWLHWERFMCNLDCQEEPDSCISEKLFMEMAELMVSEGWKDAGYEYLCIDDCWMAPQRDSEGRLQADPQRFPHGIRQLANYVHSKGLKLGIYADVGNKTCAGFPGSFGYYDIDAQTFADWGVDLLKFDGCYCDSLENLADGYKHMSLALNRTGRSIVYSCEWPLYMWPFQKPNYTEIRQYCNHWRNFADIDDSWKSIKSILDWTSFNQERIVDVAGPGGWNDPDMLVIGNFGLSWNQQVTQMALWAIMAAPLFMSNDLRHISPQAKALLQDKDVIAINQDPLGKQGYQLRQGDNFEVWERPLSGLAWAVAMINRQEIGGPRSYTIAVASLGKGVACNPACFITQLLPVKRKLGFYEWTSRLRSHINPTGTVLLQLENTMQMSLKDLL
Background: The purpose of a counterscreen is to sort out artefacts and off-target activity.

Assay [19] deals with alpha-glucosidase (Oryza sativa, rice) (UniProt Q653V4). Briefly: Counterscreen for Glucocerebrosidase Inhibitors: qHTS Assay for Rice alpha-Glucosidase at pH 5.0 (AID 997).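 Note: 0% = full activity with enzyme and -100% = basal without enzyme.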 The gist of the method: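 Endpoint fluorogenic assay at pH 5.0: compounds (0.7 nM to 77 uM) titrated against 4 nM rice enzyme and 400 uM 4-MU-alpha-glucoside for 20 min at room temperature; NaOH/glycine stop, read ex 365/em 440 nm, Hill-fitted AC50.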

Assay [20] deals with Alpha-galactosidase (Coffea arabica) (UniProt Q42656). The experiment in a line: Counterscreen for Glucocerebrosidase Inhibitors: qHTS Assay for Coffee Bean alpha-Galactosidase at pH 5.9 (AID 998).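 Note: plate controls were uninhibited enzyme for no effect and no-enzyme basal signal for full effect.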 The gist of the method:
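Fluorogenic 4-MU substrate hydrolysis, 80 uM substrate and 2 nM coffee bean alpha-galactosidase, pH 5.9 citrate buffer, 20 min at room temperature, then NaOH/glycine stop. Titration 0.7 nM–77 uM, normalized to no-enzyme and enzyme controls, AC50 via Hill equation.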

The mark [21] stands for this setting: measured here: cell count channel max response.
The mark [22] stands for this setting: measured here: lipid channel max response.

Each structure is given as a SMILES string. Where “and” joins values, the source holds several entries; their conditions need not be identical. Identical values can stand only once. Records with an inconclusive call do not appear. Calls of active or inactive are those of the source. Unless noted, calls come from the whole dose curve; as a rule, active = well fitted curve in the direction sought with a large enough effect; inconclusive = small, poorly fitted or top-dose-only effect, or another doubt; inactive = no such curve, though single readings can be large; an effect the other way counts as inactive or inconclusive.

Sequence of Ubiquitin carboxyl-terminal hydrolase 1 (Homo sapiens) (O94782 whole entry, looked up): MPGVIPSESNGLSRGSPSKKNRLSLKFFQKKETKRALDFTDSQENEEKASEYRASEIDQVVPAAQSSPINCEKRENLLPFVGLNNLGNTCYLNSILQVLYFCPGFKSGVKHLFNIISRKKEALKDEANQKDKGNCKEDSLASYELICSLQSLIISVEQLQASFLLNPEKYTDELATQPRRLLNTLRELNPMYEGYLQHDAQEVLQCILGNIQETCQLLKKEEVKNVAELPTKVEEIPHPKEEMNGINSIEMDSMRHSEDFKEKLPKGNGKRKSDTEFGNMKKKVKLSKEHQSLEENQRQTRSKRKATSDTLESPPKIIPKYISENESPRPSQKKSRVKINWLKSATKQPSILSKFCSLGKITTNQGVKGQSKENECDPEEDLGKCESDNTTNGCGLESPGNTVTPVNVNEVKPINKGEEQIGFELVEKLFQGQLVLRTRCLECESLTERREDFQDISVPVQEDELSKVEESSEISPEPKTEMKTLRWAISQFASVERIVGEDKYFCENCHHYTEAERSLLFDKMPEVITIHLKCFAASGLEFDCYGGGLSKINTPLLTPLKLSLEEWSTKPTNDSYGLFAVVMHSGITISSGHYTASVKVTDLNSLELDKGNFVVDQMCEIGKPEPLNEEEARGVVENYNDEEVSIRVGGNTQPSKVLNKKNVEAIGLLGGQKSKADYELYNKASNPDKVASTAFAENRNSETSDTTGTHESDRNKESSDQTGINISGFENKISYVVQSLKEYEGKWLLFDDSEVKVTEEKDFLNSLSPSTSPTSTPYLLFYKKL
Sequence of Glucocorticoid receptor (Homo sapiens) (P04150 whole entry, looked up): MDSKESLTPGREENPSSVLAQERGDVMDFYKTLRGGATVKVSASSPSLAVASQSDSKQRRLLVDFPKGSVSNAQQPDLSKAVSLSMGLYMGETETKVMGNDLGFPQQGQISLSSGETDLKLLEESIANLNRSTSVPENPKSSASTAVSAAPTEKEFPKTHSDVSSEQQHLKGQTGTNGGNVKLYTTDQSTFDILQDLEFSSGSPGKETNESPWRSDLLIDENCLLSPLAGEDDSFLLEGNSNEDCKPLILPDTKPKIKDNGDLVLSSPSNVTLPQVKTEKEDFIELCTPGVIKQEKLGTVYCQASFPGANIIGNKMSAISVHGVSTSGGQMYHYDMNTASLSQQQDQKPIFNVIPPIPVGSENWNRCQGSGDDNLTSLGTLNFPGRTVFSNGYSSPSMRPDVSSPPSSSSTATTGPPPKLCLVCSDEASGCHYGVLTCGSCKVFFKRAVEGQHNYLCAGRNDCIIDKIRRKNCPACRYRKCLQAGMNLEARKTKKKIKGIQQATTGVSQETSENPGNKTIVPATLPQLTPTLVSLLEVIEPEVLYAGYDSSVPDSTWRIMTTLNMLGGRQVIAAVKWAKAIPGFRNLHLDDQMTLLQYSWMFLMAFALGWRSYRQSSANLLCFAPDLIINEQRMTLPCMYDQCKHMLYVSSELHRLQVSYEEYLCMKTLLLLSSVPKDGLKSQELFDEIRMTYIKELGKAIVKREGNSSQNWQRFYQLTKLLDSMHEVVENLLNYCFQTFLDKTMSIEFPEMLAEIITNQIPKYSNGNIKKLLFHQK
Sequence of 3',5'-cyclic-AMP phosphodiesterase 4B (Homo sapiens) (Q07343 whole entry, looked up): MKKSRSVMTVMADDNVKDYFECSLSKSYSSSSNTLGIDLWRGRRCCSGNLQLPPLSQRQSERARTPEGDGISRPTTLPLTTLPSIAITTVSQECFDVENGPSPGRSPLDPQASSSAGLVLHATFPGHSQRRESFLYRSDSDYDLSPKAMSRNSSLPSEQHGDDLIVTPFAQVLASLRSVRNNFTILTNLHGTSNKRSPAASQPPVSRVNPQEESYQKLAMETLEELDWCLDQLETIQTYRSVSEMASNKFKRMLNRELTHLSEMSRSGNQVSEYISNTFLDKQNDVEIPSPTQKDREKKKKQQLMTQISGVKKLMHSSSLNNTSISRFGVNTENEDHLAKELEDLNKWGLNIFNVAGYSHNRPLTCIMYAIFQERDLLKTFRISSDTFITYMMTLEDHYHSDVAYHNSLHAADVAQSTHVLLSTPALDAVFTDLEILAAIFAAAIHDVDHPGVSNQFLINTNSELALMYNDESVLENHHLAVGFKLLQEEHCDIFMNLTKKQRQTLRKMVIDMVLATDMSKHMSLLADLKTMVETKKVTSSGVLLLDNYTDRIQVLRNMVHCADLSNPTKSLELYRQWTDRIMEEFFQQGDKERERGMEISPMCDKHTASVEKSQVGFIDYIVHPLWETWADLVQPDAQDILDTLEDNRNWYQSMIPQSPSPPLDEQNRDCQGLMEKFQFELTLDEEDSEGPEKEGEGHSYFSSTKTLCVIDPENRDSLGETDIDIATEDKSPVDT
Sequence of Guanine nucleotide-binding protein G(i) subunit alpha-1 (Homo sapiens) (P63096 whole entry, looked up): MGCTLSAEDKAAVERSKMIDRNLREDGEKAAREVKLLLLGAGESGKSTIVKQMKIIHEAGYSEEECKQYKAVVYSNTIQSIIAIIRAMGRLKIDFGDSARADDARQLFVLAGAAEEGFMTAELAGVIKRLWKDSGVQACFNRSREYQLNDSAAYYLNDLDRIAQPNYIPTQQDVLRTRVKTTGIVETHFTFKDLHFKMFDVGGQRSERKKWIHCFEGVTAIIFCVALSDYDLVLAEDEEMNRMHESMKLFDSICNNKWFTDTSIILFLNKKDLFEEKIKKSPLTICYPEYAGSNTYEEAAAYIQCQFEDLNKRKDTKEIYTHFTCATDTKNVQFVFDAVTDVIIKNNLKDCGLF
Sequence of Cytochrome P450 3A4 (Homo sapiens) (P08684 whole entry, looked up): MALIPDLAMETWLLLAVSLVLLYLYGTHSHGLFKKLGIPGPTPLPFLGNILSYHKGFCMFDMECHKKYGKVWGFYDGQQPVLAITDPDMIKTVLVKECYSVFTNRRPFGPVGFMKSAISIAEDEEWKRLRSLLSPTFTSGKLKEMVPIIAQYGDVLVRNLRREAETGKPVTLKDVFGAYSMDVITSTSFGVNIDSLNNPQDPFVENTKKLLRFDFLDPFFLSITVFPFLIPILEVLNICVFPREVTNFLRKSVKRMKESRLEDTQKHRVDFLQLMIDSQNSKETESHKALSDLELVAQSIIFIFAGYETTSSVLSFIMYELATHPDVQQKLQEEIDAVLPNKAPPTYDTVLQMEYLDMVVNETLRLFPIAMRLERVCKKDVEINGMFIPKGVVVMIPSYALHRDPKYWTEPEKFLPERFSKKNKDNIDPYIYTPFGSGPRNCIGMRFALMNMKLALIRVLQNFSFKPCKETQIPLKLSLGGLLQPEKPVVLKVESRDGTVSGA
Sequence of Alpha-galactosidase (Coffea arabica) (Q42656 whole entry, looked up): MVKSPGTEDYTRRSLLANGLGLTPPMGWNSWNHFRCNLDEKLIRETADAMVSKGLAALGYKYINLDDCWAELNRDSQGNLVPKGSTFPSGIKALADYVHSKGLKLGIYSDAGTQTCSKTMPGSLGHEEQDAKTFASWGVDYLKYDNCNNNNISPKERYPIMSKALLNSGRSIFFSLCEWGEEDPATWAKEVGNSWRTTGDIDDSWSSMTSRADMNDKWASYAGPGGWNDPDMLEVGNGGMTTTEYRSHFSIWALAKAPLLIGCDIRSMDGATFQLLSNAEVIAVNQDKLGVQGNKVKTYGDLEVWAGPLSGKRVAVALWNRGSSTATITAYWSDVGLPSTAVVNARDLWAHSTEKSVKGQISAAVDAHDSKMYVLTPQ

For `c1ccc(C[C@@H](c2ccccc2)N2CCCCC2)cc1`, the Potency in assay [1] is 15.8 µM (active); in [2], > 46 µM (inactive); in assay [3], > 46 µM (inactive); in assay [5], 4.77 µM (active); in [7], 2 µM (active). Further, the call in assay [4] was inactive. For the same compound, the Potency entry in assay [6], in [9], in [10], in assay [11] and in assay [12] was “inactive” in each case. The activity change, negative = inhibition in [8] (at 57.5 µM (top of the series)) was -5.07% (inactive). Also, the max response in assay [8] (setting [21]) is -11.4%; in [8] (setting [22]), -18.1%.
For `CN1CCc2cc(O)cc3c2C1Cc1ccc(O)c(O)c1-3` (stereo not given), in [11], the Potency is 18.9 µM (active). Besides, the Potency entry in assay [12] is “inactive”.
Turning to `C[C@@H](Cc1ccc(OCC(=O)O)cc1)NC[C@H](O)c1cccc(Cl)c1`, the result in [13], in assay [14], in [4], in assay [15], in assay [16] and in assay [17] was inactive. Further, the outcome in assay [18], in [19] and in [20] was inactive. The Potency result in assay [1], in assay [5], in assay [6], in assay [9], in assay [11] and in [12] was “inactive” throughout. Moreover, the Potency in [2] and in [3] was > 46 µM (inactive) throughout. Also, in [8] (at 57.5 µM (top of the series)), the activity change, negative = inhibition was -1.87% (inactive). The results for the max response in assay [8] (setting [21]) and in [8] (setting [22]) were 11.5% and 8.85%, respectively.
For `NC[C@@H](CC(=O)O)c1ccc(Cl)cc1`, the call in assay [13] and in assay [14] was inactive. Further, the Potency entry in assay [1], in assay [5], in assay [7], in assay [11] and in assay [12] was “inactive” in each case. Besides, the Potency in assay [3] was > 20.6 µM (inactive) and > 46 µM (inactive). In addition, the activity change, negative = inhibition in assay [8] (at 25.7 µM (top of the series)) was 0.101% (inactive). Moreover, the max response in assay [8] (setting [21]) was 11.7%; in assay [8] (setting [22]) it was 10.6%.
On to `COc1cc(CCN)ccc1O`, for which the call in [13], in [4], in [15], in assay [16], in assay [17] and in assay [18] was inactive. Further, the compound was called inactive in assay [19] and in [20]. The Potency result in [1], in [5], in assay [11] and in [12] was “inactive” each time. Moreover, the Potency in assay [2] and in assay [3] was > 46 µM (inactive) in each case.
In the case of `COC(=O)/C=C\C(=O)N[C@@H]1CC[C@@]2(O)[C@H]3Cc4ccc(O)c5c4[C@@]2(CCN3CC2CC2)[C@@H]1O5`, in assay [3], the Potency is > 46 µM (inactive). In addition, in [4], the outcome was inactive. The Potency entry in assay [5], in [9], in [11] and in [12] was “inactive” in each case. The activity change, negative = inhibition in assay [8] (at 57.5 µM (top of the series)) was -0.127% (inactive). Besides, the max response is -6.87% in assay [8] (setting [21]) and -10.5% in assay [8] (setting [22]).
